Test results: the supplement of paper PMC7530171
Structures can show the parent of a compound that is named as a salt. ± gives the standard deviation.

The compounds below were run on THP-1 macrophages infected with Mycobacterium tuberculosis H37Rv (assay: intracellular M.tb growth inhibition relative to DMSO (0) and 4 uM bedaquiline (100); higher = stronger inhibition of intracellular bacterial growth). Details: 10 µM; 4 days.
Procedure: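 OICR kinase inhibitor library screened in duplicate at 10 uM against THP-1 macrophages (PMA-differentiated) infected with M. tuberculosis H37Rv-pTEC27 (tdTomato RFP), 4 days at 37 C. Rows with complete host cell loss (placeholder inhibition 0, cell loss 100) were removed.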

Going from `COc1cc2/c(=N/c3ccc(Br)cc3F)nc[nH]c2cc1OCC1CCN(C)CC1` [Vandetanib] to `COc1cc2c(Oc3ccc4[nH]c(C)cc4c3F)ncnc2cc1OCCCN1CCCC1` [Cediranib], the “intracellular M.tb growth inhibition” value falls from 64.1 ± 6.5% to 6.57 ± 9.3%.

`NCc1ccc(Nc2ncc(F)c(Nc3ccccc3)n2)cc1` [Dianilinopyrimidine_01] and `Clc1ccc(Nc2nnc(Cc3ccncc3)c3ccccc23)cc1` [Vatalanib dihydrochloride] are within error of each other in “intracellular M.tb growth inhibition” value: 99.2 ± 230% for the first, -2.9 ± 24% for the second.

`O=C(Nc1cccc(Nc2ncc(Br)c(NCCc3cnc[nH]3)n2)c1)N1CCCC1` and `CS(=O)(=O)c1cccc(CNc2nc(Nc3ccc4c(c3)CCC(=O)N4)ncc2C(F)(F)F)c1` are within error of each other in “intracellular M.tb growth inhibition” value: -256 ± 330% for the first, -96.4 ± 26% for the second.

`C[C@@H](N)[C@H]1CC[C@H](C(=O)Nc2ccncc2)CC1` and `O=C(Nc1ccc(-c2cn[nH]c2)cc1)C1COc2ccccc2O1` (stereo not given) [Rho Kinase Inhibitor V] are within error of each other in “intracellular M.tb growth inhibition” value: -59.3 ± 110% for the first, 27.7 ± 10% for the second.

`Cc1ccc(-n2nc(C(C)(C)C)cc2NC(=O)Nc2ccc(OCCN3CCOCC3)c3ccccc23)cc1` and `CCc1nc(-c2cccc(C)c2)c(-c2ccnc(NC(=O)c3ccccc3)c2)s1` are within error of each other in “intracellular M.tb growth inhibition” value: -1.53 ± 2.2% for the first, 0.0588 ± 120% for the second.

`O=C(O)c1ccc2c3c1cccc3c(=O)n1c3ccccc3nc21` [STO-609 acetic acid] and `O=C(O)c1ccc2c(c1)nc(Nc1cccc(Cl)c1)c1ccncc12` are within error of each other in “intracellular M.tb growth inhibition” value: -29.1 ± 36% for the first, -112 ± 130% for the second.

Going from `O=S(=O)(NCCNC/C=C/c1ccc(Br)cc1)c1cccc2cnccc12` [H 89 dihydrochloride] to `COc1ccc(S(=O)(=O)N(C(C)=O)c2ccccc2/C=C/c2cc[n+]([O-])cc2)cc1`, the “intracellular M.tb growth inhibition” value falls from 70.3 ± 6.1% to -316 ± 310%.

`CCN(CC)CCNC(=O)c1c(C)[nH]c(/C=C2\C(=O)Nc3ccc(F)cc32)c1C` [Sunitinib Malate] and `Cn1cc(/C=C2\C(=O)Nc3cccnc32)c2ccccc21` are within error of each other in “intracellular M.tb growth inhibition” value: -45.8 ± 29% for the first, -49.9 ± 14% for the second.

`NC(=O)Nc1sc(-c2ccc(F)cc2)cc1C(N)=O` and `Nc1nc(Nc2ccc(S(N)(=O)=O)cc2)nn1C(=S)Nc1c(F)cccc1F` [Cdk1/2 Inhibitor III] are within error of each other in “intracellular M.tb growth inhibition” value: -19 ± 13% for the first, -193 ± 240% for the second.

`COc1ccc(OC)c2c(=S)c3ccccc3[nH]c12` and `COc1cccc(-c2cc(=O)c3ccccc3o2)c1N` are within error of each other in “intracellular M.tb growth inhibition” value: -14.9 ± 44% for the first, 27.4 ± 15% for the second.

`Cc1cc(Nc2cc(C)c(C#N)c(NC(C)CCCC(C)(C)O)n2)n[nH]1` (stereo not given) [TC-A 2317 hydrochloride] and `COc1cc(Nc2ncc(F)c(Nc3ccc4c(n3)NC(=O)C(C)(C)O4)n2)cc(OC)c1OC` are within error of each other in “intracellular M.tb growth inhibition” value: -257 ± 200% for the first, -164 ± 230% for the second.

`Nc1[nH]nc2nc3ccccc3nc12` and `c1ccc(-c2n[nH]c3c2oc2ccccc23)cc1` are within error of each other in “intracellular M.tb growth inhibition” value: 0.53 ± 68% for the first, 7.69 ± 11% for the second.

`O=C1C(Cl)=C(NCCN2CCOCC2)C(=O)c2ncccc21` and `O=c1cc(N2CCOCC2)oc2c(-c3ccccc3)cccc12` are within error of each other in “intracellular M.tb growth inhibition” value: -3.64 ± 5.1% for the first, -0.768 ± 100% for the second.

Compared with `CS(=O)(=O)N1CCN(Cc2cc3nc(-c4cccc5[nH]ncc45)nc(N4CCOCC4)c3s2)CC1` [GDC-0941 bismesylate], `O=S(=O)(c1cccc2c(Cl)cccc12)N1CCCNCC1` [ML 9 hydrochloride] is lower in “intracellular M.tb growth inhibition” value: 56 ± 26% for the first, -14 ± 4.8% for the second.

`COc1cc(C[C@H]2C(=O)OC[C@@H]2Cc2ccc(OC)c(OC)c2)ccc1O` [Arctigenin] and `COc1cc2nccc(Oc3ccc(NC(=O)Nc4cc(C)on4)c(Cl)c3)c2cc1OC` are within error of each other in “intracellular M.tb growth inhibition” value: 46 ± 8.1% for the first, -5.89 ± 83% for the second.

`Cn1c2ccccc2c2c3c(c4c5ccccc5n(CCC#N)c4c21)CNC3=O` and `N#Cc1c(-c2ccccc2)cc(-c2cc(Br)ccc2O)[nH]c1=O` are within error of each other in “intracellular M.tb growth inhibition” value: -29.9 ± 36% for the first, 19.8 ± 17% for the second.

Going from `CO[C@H]1C[C@@H]2CC[C@@H](C)[C@@](O)(O2)C(=O)C(=O)N2CCCC[C@H]2C(=O)O[C@H]([C@H](C)C[C@@H]2CC[C@@H](OC(=O)C(C)(CO)CO)[C@H](OC)C2)CC(=O)[C@H](C)/C=C(\C)[C@@H](O)[C@@H](OC)C(=O)[C@H](C)C[C@H](C)/C=C/C=C/C=C/1C` [Temsirolimus] to `C=CC[C@@H]1/C=C(\C)C[C@H](C)C[C@H](OC)[C@H]2O[C@@](O)(C(=O)C(=O)N3CCCC[C@H]3C(=O)O[C@H](/C(C)=C/[C@@H]3CC[C@@H](O)[C@H](OC)C3)[C@H](C)[C@@H](O)CC1=O)[C@H](C)C[C@@H]2OC`, the “intracellular M.tb growth inhibition” value rises from -22.8 ± 24% to 42 ± 7.7%.

`Cc1csc(-c2nnc(Nc3ccc(Oc4ncccc4-c4ccnc(N)n4)cc3)c3ccccc23)c1` and `CN(C)c1cc2c(Nc3ccc4c(cnn4Cc4ccccc4)c3)ncnc2cn1` are within error of each other in “intracellular M.tb growth inhibition” value: 126 ± 190% for the first, 43.5 ± 9.2% for the second.

`COc1cc2ncnc(-n3nc(-c4ccccn4)nc3N)c2cc1OC` and `O=C(Nc1cc(Cl)cc2c1[nH]c1cnccc12)c1cccnc1` [PS1145 dihydrochloride] are within error of each other in “intracellular M.tb growth inhibition” value: -77 ± 180% for the first, -10.6 ± 33% for the second.

Compared with `O=C(Nc1cc(C(F)(F)F)cc(C(F)(F)F)c1)c1cc(Cl)ccc1O`, `Cc1ccccc1C(=O)c1ccc(Nc2ccc(Br)cc2N)cc1Cl` is lower in “intracellular M.tb growth inhibition” value: 64.7 ± 16% for the first, 20.1 ± 14% for the second.
